Laboratory results taken from PubChem BioAssay (Tox21).
Records with an inconclusive call do not appear. Where a call stands in place of a potency, no number is given. The source made the active and inactive calls. Unless noted, the call rests on the fitted dose curve; in most records, active means well fitted curve in the direction sought with a large enough effect in the repeat runs; inconclusive means weak or mixed curves; inactive means no such curve, though single readings can be large; an effect the other way counts as inactive or inconclusive.

What was measured:
[1] = qHTS assay to identify small molecule agonists of the progesterone receptor (PR) signaling pathway - cell viability counter screen (AID 1346799; calls by dose curve; further: nearly all actives have a fitted effect of over 45% in size; further: potency means the concentration at half of the fitted maximal effect); details: PR-UAS-bla HEK293T viability, CellTiter-Glo luminescence, 16 h; series mostly up to 92.4 µM
Outline: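 Cytotoxicity in PR-bla HEK293T cells: 16 h compound, 37C; CellTiter-Glo added post-FRET read; luminescence after 30 min RT.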

[2] = qHTS assay to identify small molecule agonists of the TGF-beta/Smad signaling pathway - cell viability counter screen (AID 1346829); details: SBE-bla HEK293T viability, CellTiter-Glo luminescence, 5 h; series mostly up to 76.8 µM; further: top concentration of the series differs between compounds; nearly all actives have a fitted effect of over 45% in size
Outline: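 In parallel with the Smad reporter read, viability of HEK 293T cells stably carrying SBE-bla is quantified by ATP luminescence following 5 hr compound treatment.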

[3] = qHTS assay to identify small molecule agonists of the TGF-beta/Smad signaling pathway (AID 1346859; active means well fitted activation curve with a large enough effect in the signal ratio in the repeat runs, not every such curve was filed as active; the % refers to the signal ratio); details: SBE-bla HEK293T, TGF-beta/Smad beta-lactamase reporter, 5 h; series mostly up to 76.8 µM
Outline: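 Stable Smad binding element-beta-lactamase HEK 293T cells; 5 hr compound exposure at 37 C under 5% CO2; 2 hr room-temperature substrate step; fluorescence excited at 405 nm, collected at 460 nm and 530 nm.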

[4] = biological target: Thyrotropin-releasing hormone receptor (Homo sapiens) (UniProt P34981); assay: qHTS assay to identify small molecule antagonists of the thyrotropin-releasing hormone receptor (TRHR) signaling pathway (AID 1346877; active means well fitted inhibition curve with a large enough effect in the repeat runs, not every such curve was filed as active); details: TRHR-HEK293, TRH-induced calcium fluorescence, antagonist mode; series mostly up to 51.3 µM
Thyrotropin-releasing hormone receptor (Homo sapiens), sequence (P34981 whole entry, looked up): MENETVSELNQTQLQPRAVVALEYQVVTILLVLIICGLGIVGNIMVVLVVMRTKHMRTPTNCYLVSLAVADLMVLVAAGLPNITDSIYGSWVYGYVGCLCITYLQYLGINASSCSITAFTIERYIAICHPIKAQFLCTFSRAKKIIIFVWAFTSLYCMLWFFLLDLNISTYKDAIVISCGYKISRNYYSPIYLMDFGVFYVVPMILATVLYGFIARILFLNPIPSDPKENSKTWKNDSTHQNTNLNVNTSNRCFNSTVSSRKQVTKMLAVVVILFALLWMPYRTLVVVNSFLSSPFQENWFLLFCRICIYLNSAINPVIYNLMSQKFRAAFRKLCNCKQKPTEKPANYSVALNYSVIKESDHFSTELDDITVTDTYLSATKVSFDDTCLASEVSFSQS
Outline: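 Kinetic fluorescence (3 min, 1 s resolution) following stimulation with TRH at 1 nM final; HEK293 cells bearing human TRHR; 5 min compound preincubation at RT; concentration-response over 15 points, triplicates.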

[5] = biological target: Thyrotropin-releasing hormone receptor (Homo sapiens) (UniProt P34981); assay: qHTS assay to identify small molecule agonists of the thyrotropin-releasing hormone receptor (TRHR) signaling pathway (AID 1346891; calls by dose curve; further: potency means the concentration at half of the fitted maximal effect;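 on activation: HEK293 cells expressing TRHR with calcium dye readout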); details: TRHR-HEK293 calcium fluorescence, agonist mode; series mostly up to 57.6 µM
Outline: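 In 1536-format, 1500 TRHR-Hek293 cells per well grew 18 h, took up calcium dye for 2 h at 37 °C, received compound, and were read kinetically; 15-point titrations, triplicates.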

[6] = biological target: Progesterone receptor (Homo sapiens) (UniProt P06401); assay: qHTS assay to identify small molecule antagonists of the progesterone receptor (PR) signaling pathway (AID 1346795; active means well fitted inhibition curve with a large enough effect in the signal ratio in the repeat runs, not every such curve was filed as active; the % refers to the signal ratio; further: potency means the concentration at half of the fitted maximal effect); details: PR-UAS-bla HEK293T, beta-lactamase FRET ratio, 16 h; series mostly up to 92.4 µM
Progesterone receptor (Homo sapiens), sequence (P06401 whole entry, looked up): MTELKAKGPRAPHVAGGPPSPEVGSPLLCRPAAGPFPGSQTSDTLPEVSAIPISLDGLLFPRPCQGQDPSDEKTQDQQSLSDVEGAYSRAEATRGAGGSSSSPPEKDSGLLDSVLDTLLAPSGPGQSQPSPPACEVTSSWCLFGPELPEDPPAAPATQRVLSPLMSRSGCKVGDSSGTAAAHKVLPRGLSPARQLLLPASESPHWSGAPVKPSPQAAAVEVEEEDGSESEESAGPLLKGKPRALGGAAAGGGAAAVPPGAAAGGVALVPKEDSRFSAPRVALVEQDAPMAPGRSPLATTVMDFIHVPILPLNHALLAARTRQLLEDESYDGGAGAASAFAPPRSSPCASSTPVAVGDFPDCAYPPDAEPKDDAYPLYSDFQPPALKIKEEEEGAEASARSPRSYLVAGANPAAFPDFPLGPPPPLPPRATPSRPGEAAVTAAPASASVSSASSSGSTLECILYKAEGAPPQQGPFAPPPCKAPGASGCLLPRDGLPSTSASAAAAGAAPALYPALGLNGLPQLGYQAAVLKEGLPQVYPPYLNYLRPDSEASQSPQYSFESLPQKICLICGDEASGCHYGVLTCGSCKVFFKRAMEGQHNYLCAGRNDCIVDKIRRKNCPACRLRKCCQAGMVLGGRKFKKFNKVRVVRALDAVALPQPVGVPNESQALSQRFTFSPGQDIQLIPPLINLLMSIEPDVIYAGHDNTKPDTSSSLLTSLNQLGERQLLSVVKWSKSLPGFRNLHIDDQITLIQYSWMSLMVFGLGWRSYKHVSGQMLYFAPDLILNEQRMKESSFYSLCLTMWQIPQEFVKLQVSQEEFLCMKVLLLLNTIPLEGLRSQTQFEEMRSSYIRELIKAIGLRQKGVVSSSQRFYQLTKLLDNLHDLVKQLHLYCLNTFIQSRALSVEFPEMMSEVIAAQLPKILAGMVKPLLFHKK
Outline: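 Inhibition of R5020-induced (1 nM final) beta-lactamase reporter signal in PR-UAS-bla HEK293T cells was scored by FRET fluorescence after overnight (16 hr) compound treatment.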

[7] = qHTS assay to identify small molecule antagonists of the TGF-beta/Smad signaling pathway - cell viability counter screen (AID 1346824); details: SBE-bla HEK293T viability, CellTiter-Glo luminescence; series mostly up to 76.8 µM; further: nearly all actives have a fitted effect of over 50% in size
Outline: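 SBE-bla HEK 293T cells, incubated overnight, then compound plus 0.25 ng/mL TGF-beta1 (stock added) for 5 hr at 37 C. Viability was read in the same wells by CellTiter-Glo luminescence after 30 min at room temperature.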

[8] = qHTS assay to identify small molecule antagonists of the progesterone receptor (PR) signaling pathway - cell viability counter screen (AID 1346798); details: PR-UAS-bla HEK293T viability, CellTiter-Glo luminescence, 16 h; series mostly up to 92.4 µM; further: nearly all actives have a fitted effect of over 50% in size; further: potency means the concentration at half of the fitted maximal effect
Outline: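 ATP content as viability readout: CellTiter-Glo luminescence, 30 min room temperature, in PR-UAS-bla HEK293T cells after 16 hr compound/R5020 treatment at 37C and 5% CO2.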

Compound | Potency [1] | Potency [2] | Potency [3] | Potency [4] | Potency [5] | Potency [6] | Potency [7] | Potency [8]
Oc1ccc(C2(c3ccc(O)cc3)CC3CC2C2CCCC32)cc1 (stereo not given) | 58.7 µM (active) | inactive | inactive | inactive | inactive |  |  | 
O=C(Nc1ccc(Oc2ccc(Cl)cc2)c(Cl)c1)c1cc(I)cc(I)c1O |  | inactive | inactive | inactive | inactive | 23.7 µM (active) | inactive | 
Nc1ccc2c3c(cccc13)-c1ccccc1-2 | inactive | inactive |  | inactive | 31.2 µM (active) |  | inactive | 
CCc1cc(Cc2cc(CC)c(N)c(CC)c2)cc(CC)c1N | 54.5 µM (active) | inactive | inactive | inactive | inactive |  | inactive | 68.6 µM (active)
CCCC(=O)OC[C@@H](OC(=O)CCC)[C@@H](OC(=O)CCC)[C@H](Cn1c2nc(=O)[nH]c(=O)c-2nc2cc(C)c(C)cc21)OC(=O)CCC |  | inactive |  | inactive | 13.5 µM (active) |  | inactive | inactive
O=c1[nH]sc2ccccc12 | 30.6 µM (active) | inactive | inactive |  |  |  | inactive | 27.3 µM (active)
NC(=O)C1(N2CCCCC2)CCN(CCCN2c3ccccc3CCc3ccc(Cl)cc32)CC1 | 16.8 µM (active) |  |  | inactive | inactive | 23.7 µM (active) |  | 23.7 µM (active)
Cc1cc(=O)oc2cc(N(C)C)ccc12 |  | inactive |  | inactive | inactive |  | inactive | 
CCN(CC)CCCC(C)Nc1c2ccc(Cl)cc2nc2ccc(OC)cc12 (stereo not given) |  | inactive |  | inactive | inactive |  | inactive | 13.3 µM (active)
OCCN(CCO)c1nc(N2CCCCC2)c2nc(N(CCO)CCO)nc(N3CCCCC3)c2n1 |  | inactive |  | inactive | 12 µM (active) |  | inactive | 
ON=C1CCCC1 | 63.3 µM (active) | inactive | inactive | inactive | inactive | inactive | inactive | inactive
C=C(C)C(=O)OCC(O)COc1ccc(C(C)(C)c2ccc(OCC(O)COC(=O)C(=C)C)cc2)cc1 (stereo not given) |  |  | inactive | inactive | inactive | 61.1 µM (active) |  | 
CCCCCCCCCOC(=O)c1ccc(O)cc1 |  |  | inactive |  |  | 24 µM (active) | inactive | 
Cc1cc(C2CCCCC2)n(O)c(=O)c1 | inactive |  | inactive |  |  | 3.35 µM (active) | inactive | 
